# aSyn UTR act: Activators via SNCA 5'UTR binding, MLPCN; alpha-synuclein 5'UTR reporter, activators screen; 7.1% of 300,000 active; activity score, % (tested at 7.5 µM), hits read low; in the data active means activity score below about -60%
# * marks the source's active call; other numbers are inactive results. These entries were drawn from the full list.
SMILES,aSyn UTR act
CC(NC(=O)Nc1ccc(Br)cc1)C(C)(C)C (stereo unspecified),-77.2*
CC(C)(C)c1ccc(OC(=O)N2CCOCC2)cc1,-110.7*
Cc1cc(N)c(NC2=CC(=O)CC(C)(C)C2)cc1C,-107.7*
CCC(C)N1C(=O)S/C(=C/c2ccc(N3CCOCC3)cc2C)C1=O (stereo unspecified),-166.7*
C=C(C)CSc1nc2ncc(Cl)cc2[nH]1,-73.7*
CCOc1ccc(-c2csc(NNC3=NCCCCC3)n2)cc1,-87.8*
CCOc1ccc(/C=C(/NC(=O)c2ccc(Cl)cc2)C(=O)O)cc1OCC,-86.2*
COc1ccc(C(=O)CSc2nnn(-c3cccc(NC(C)=O)c3)n2)cc1,-119.4*
COc1cc(NC(=O)COc2ccccc2C)ccc1NC(=O)c1ccco1,-67.7*
O=c1cc(-c2ccc(F)cc2)oc2ccccc12,-96.9*
COc1cc(C)ccc1OCCOc1c(C)cccc1Cl,-108.2*
CCc1nnc(NC(=O)CSc2ccc(-c3nc4ccccc4[nH]3)cn2)s1,-186.8*
Cc1nn2c(nc(N3CCCCC3)c3ccccc32)c1C=O,55.3
Cc1ccc(C)c(OCc2cc(C(=O)N3CCN(c4ccccc4)CC3)no2)c1,-115.0*
Cc1c(C(=O)Nc2nc3ccccc3[nH]2)cccc1[N+](=O)[O-],-166.9*
NS(=O)(=O)c1ccc(N/C=C/C(=O)c2ccc(Br)cc2)cc1,-108.1*
CC(=O)Nc1cc2nn(-c3ccccc3)nc2cc1Cl,-122.8*
CCOc1ccc(/C=C/c2nc(C#N)c(NCCCOC)o2)cc1,-149.5*
COC(=O)[C@@H](C)NC(=O)c1ccc2oc(CCc3ccccc3)nc2c1,-168.6*
CC(C)(C)C1CCc2onc(C(=O)Nc3cccc(O)c3)c2C1 (stereo unspecified),-92.3*
Brc1ccccc1-n1nnc(-c2cccnc2)n1,-75.8*
Cn1c(SCc2c(Cl)cccc2Cl)nnc1-c1cccs1,-61.6*
O=C(/C=C/c1ccccc1)CC(=O)c1ccccc1O,-201.1*
Cc1[nH]c2ccccc2c1C(=O)CSc1nc2ccccc2[nH]1,-100.0*
O=C(Nc1ccc(F)cc1F)c1cc2n(n1)C(C(F)(F)F)C1CCCCC1N2 (stereo unspecified),-68.6*
SMILES,aSyn UTR act
O=C(N/N=C/c1ccc2c(c1)OCO2)c1cccc2ccccc12,-109.2*
O=C(N/N=C/c1cn(-c2ccccc2)nc1-c1ccc2c(c1)OCCO2)c1ccncc1,-98.5*
COc1ccc(C(=O)O/N=C(/c2ccccc2)c2ccncc2)cc1,-71.7*
Cc1ccccc1Cn1nnc(C(=O)Nc2ccc3c(c2)OCCO3)c1N,-108.8*
Cc1nc2c(ccc3nc(NC(=O)C4CC4)sc32)s1,-121.0*
COCCCNC(=S)NNC(=O)C1CC1c1ccc(C(C)(C)C)cc1 (stereo unspecified),-99.9*
Cc1ccc(C(=O)N/N=C/c2ccc([N+](=O)[O-])s2)cc1,107.6
N/C(=N\OC(=O)c1ccccc1Cl)c1ccncc1,-106.5*
O=C(NNC(=O)c1ccccc1O)c1ccc(Br)cc1,-116.2*
Cc1ccc(-c2cc(C(=O)Nc3cccnc3)[nH]n2)c(O)c1C,-201.6*
Cc1nc2sc(-c3ccccc3)cc2c(=O)n1/N=C/N(C)C,-156.4*
COc1ccccc1NC(=O)c1ccc(-c2ccccc2[N+](=O)[O-])o1,-124.8*
O=C(O)c1ccc(N/N=C/C=C/c2ccccc2[N+](=O)[O-])cc1,-127.0*
O=C(Nc1ccc2c(c1)CCC2)c1c(F)cccc1Cl,-158.8*
CN(C)c1ccc(-c2nn3c(-c4ccccc4Cl)nnc3s2)cc1,82.3
CCC1(c2ccc(Cl)cc2)NC(=S)N(c2ccccc2)N1 (stereo unspecified),-71.4*
COCCn1c(C)cc(C(=O)CSc2nnc(C)s2)c1C,99.6
O=C(CSc1nc2ccccc2o1)NCc1ccc2c(c1)OCO2,-79.1*
Cc1[nH]c2ccccc2c1/C=C/C(=O)c1ccccc1,-63.9*
Cc1c(-c2nc(N)nc(Nc3ccc(F)cc3)n2)oc2ccccc12,-95.3*
COc1ccc(C(=O)N/N=C(/C)c2ccc(N3CCCCC3)cc2)cc1,-68.0*
CC1CCCCN1C(=O)CSc1nc2ncccc2[nH]1 (stereo unspecified),-74.8*
CCNC(=O)Nc1nc2ccccc2s1,-96.8*
Cc1cccc(NC(=S)c2nc3ccccc3s2)c1,-99.9*
O=C(c1ccc2oc(CCCc3ccccc3)nc2c1)N1CCCC(CCCO)C1 (stereo unspecified),-64.8*
SMILES,aSyn UTR act
CCOC(=O)c1cnc2c(ccc3ccccc32)c1NCCO,-95.8*
Fc1ccc(F)c(C2=NNC(=Nc3ccccc3F)SC2)c1,-109.8*
COc1ccc(C(=O)Nc2cccc3c2CCCC3)cc1,-131.7*
Cc1ccc(NC(=O)CSc2nc3ccccc3c3nc4ccccc4n23)cc1,110.3
Nc1oc2ccccc2c(=O)c1-c1ccc2c(c1)OCO2,-74.6*
CCc1cccc2c(C(=O)COC(=O)c3ccccc3)c[nH]c12,-186.1*
CSc1nc(-c2ccc(Cl)cc2)nn1C(=O)c1ccco1,-107.2*
Cc1ccc2nc(-c3ccc(S(=O)(=O)N4CCCCC4)cc3)cn2c1,-81.0*
Oc1ccc(N=C/C=C/c2ccc(Br)cc2)cc1-c1nc2ccccc2s1,-106.9*
COc1ccc2cc3cc(C(=O)NCCCN4CCc5ccccc5C4)sc3nc2c1,-198.0*
